Source: PubChem BioAssay (National Center for Advancing Translational Sciences (NCATS))
A selection: hits, their analogues and other compounds. The true share with any hit is near 2.8%.
HepG2 tox: HepG2 cytotoxicity, counter-screen for TGF-b inhibitors; Potency, µM (doses to about 46.1 µM), inactives show at the highest dose activity change, negative = cytotoxicity, actives largely listed as cytotoxic; hit rate 0.76% among 410,000; HepG2 CAGA-GFP viability, ATP luminescence, 18 h
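HepG2 CAGA-GFP cells (1000/well, DMEM with 1% FBS) received compound, then TGF-beta at 500 pg/mL final, and were incubated 18 hours at 37 degrees C. Viability was read by CellTiter-Glo luminescence. Media-only wells were set as complete cell-killing and DMSO as no toxicity.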
S2 tox: reduces viability in counter-screen for ATXN expression inhibitors | S2 cells (HEK-293 line with an ATXN2-luciferase reporter) viability, CellTiter-Fluor protease fluorescence, 24 h | hit rate 0.49% among 400,000 | Potency, µM (series often up to 56.7 µM), most hits filed as cytotoxic; further: nearly all actives have a fitted effect of over 40% in size
ATXN2 expr inh: reduces ATXN2 reporter expression in HEK-293 cells; hit rate 0.72% among 360,000; HEK-293 ATXN2-luciferase reporter, luminescence, 24 h; Potency, µM (top dose mostly 57 µM), without a hit: at the top dose activity change, negative = inhibition, most hits filed as inhibitors; further: on the % scale 0 is the no-effect control and ±100 the full control effect; nearly all actives have a fitted effect of over 55% in size
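ATXN2-luciferase reporter cells (luciferase flanked by upstream and downstream ATXN2 gene portions) were treated 24 h at 37 °C with compounds at up to 57 uM. SteadyGlo luminescence gave expression; GF-AFC fluorescence gave viability.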
HTT cytoprotect: Huntington cell model cytoprotection by ATP luminescence; PC12 HTT-Q103 induced, cytoprotection, ATP luminescence, 40 h; Potency, µM (top dose mostly 56.4 µM), for the others: cytoprotection (ATP increase), most hits filed as activators; hit rate 0.14% among 230,000; further: % of control where 0% means no effect; nearly all actives have a fitted effect of over 45% in size
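Rat PC12, Q103 Htt exon1-GFP fusion, ecdysone promoter; tebufenozide inducer 100 nM final; compound titration; qHTS, 1500 cells/well; ATPlite luminescent read.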
TGFb SMAD3 inh: blocks TGF-b signaling | AID 588855 | HepG2 CAGA-GFP TGF-b/SMAD3 reporter, GFP fluorescence, 18 h; TGF-beta stimulated, 500 pg/mL final | hit rate 1.2% among 410,000 | Potency, µM (top dose mostly 46.1 µM), for the others: at the top dose activity, negative = inhibition, hits mostly inhibitors; further: on the % scale 0 is the no-effect control and ±100 the full control effect; nearly all actives have a fitted effect of over 65% in size
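Smad-responsive CAGA-GFP expression was quantified in HEPG2 cells exposed to compounds and 500 pg/mL final TGF-beta for 18 h at 37 degrees C; unstimulated wells defined full inhibition.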
HTT aggregate: mutant huntingtin aggregation inhibition. PC12 HttQ103-GFP aggregates, Acumen cytometry, 40 h. Potency, µM (titrated, usually from 46.1 µM), without a hit: at the top dose activity change, negative = inhibition, actives largely listed as inhibitors. hit rate 1.1% among 220,000. AID 1688; further: on the % scale 0 is the no-effect control and ±100 the full control effect; nearly all actives have a fitted effect of over 60% in size
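Quantitative HTS on tebufenozide-induced (100 nM) PC12 cells stably expressing polyQ103 Huntingtin exon 1–GFP. Reduction of bright GFP aggregates, detected by laser scanning cytometry after lysis, identified actives across the titration.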
The depositor's hits bear a star; i = inactive; ? = inconclusive; · = no result given; ! = not confirmed by another sample; [ ] = dose if it differs, or a comment. The call rests on the fitted dose curve; in most records, active means well fitted curve in the direction sought with a large enough effect; inconclusive means small, poorly fitted or top-dose-only effect, or another doubt; inactive means no such curve, though single readings can be large; an effect the other way counts as inactive or inconclusive. Potency means the concentration at half of the fitted maximal effect.

SMILES	HepG2 tox	S2 tox	ATXN2 expr inh	HTT cytoprotect	TGFb SMAD3 inh	HTT aggregate
CC(NC(=O)c1cccnc1)c1nnc2n1CCN(Cc1ccc(-c3ccccc3)cc1)CC2 (stereo unspecified)	·	i	·	·	·	·
CC1=C(C(=O)OC2CCCCCCC2)C(c2cc3c(cc2Br)OCO3)CC(=O)N1 (stereo unspecified)	15.8µM*	i	?	-63.1%	?	-11.2%
CC(C)CN(C(=O)CCNC(=O)c1ccc(Cl)cc1)C1CCS(=O)(=O)C1 (stereo unspecified)	-1.3%	28.2µM*	?	·	-1.3%	·
COc1ccc(N/N=C(/N=Nc2nc(C)cc(=O)[nH]2)c2ccccc2)cc1	-44.8%	28.2µM*	?	-81.0%[10 µM]	?	?
O=C(/C=C/c1cccs1)c1cc(Br)ccc1OC(=O)N1CCOCC1	11.2µM*	i	?	·	-3.6%	?
Cc1c(C(=O)NCC(C)C)sc2ncnc(NCC3CCCO3)c12 (stereo unspecified)	·	i	·	·	·	·
COc1ccc(OCC(=O)N2CCN(c3cccc(Cl)c3)CC2)cc1	-13.9%	i	-3.9%	-1.6%	-27.4%	-2.5%
Cc1ccc2c(c1)c(=O)c1ccccc1n2CCCC(=O)Nc1ccc(C)c(C)c1	-9.4%	i	?	·	?	·
CC(C)(C)c1nc2cc(Cl)c([N+](=O)[O-])cc2o1	-19.6%	i	-31.7%	33.4%[10 µM]	7.08µM*	25.3%[9.22 µM]
Cc1cc(N2CCOCC2)ccc1/C=C\[N+](=O)[O-]	17.8µM*	?	?	·	11.2µM*	-20.4%
COc1ccccc1Cc1c(-c2ccc(OC)c(OC)c2)nc2ccc(C)cn12	-18.6%	22.4µM*	0.0%	·	?	·
O=C1Oc2ccccc2C(=O)C1C(CC(O)c1ccc(-c2ccc(Br)cc2)cc1)c1ccccc1 (stereo unspecified)	·	·	·	-15.5%	·	-1.7%
COc1cccc([C@@H]2Oc3ccc(Br)cc3C[C@H]2O)c1	·	·	·	0.1%	·	·
O=C(Nc1cnn(Cc2ccc(F)cc2)c1)c1cc(-c2ccc(Br)cc2)on1	·	·	·	-9.7%	·	·
NC(N)=N/N=C/c1ccc(OCc2ccccc2)c(OCc2ccccc2)c1	15.8µM*	22.4µM*	22.4µM*	·	17.8µM*	·
COc1ccc(CCSc2n[nH]c(C(C)C)n2)cc1	-4.6%	·	·	·	-2.3%	·
CCOC(=O)c1c(NC(=O)CN2CCN(C(=O)c3ccco3)CC2)sc2c1CCCC2	-27.7%	i	-7.2%	17.7%[10 µM]	-14.2%	25.1µM*
O=P1(O)Oc2c(c(-c3ccccc3)cc3ccc4ccccc4c23)-c2c(-c3ccccc3)cc3ccc4ccccc4c3c2O1	·	·	·	-19.5%	·	·
CCN1C(=O)[C@@H]2[C@H]3C(=CC[C@@H]2C1=O)C1(OCCCO1)[C@H]1O[C@@H]1[C@H]3O	·	·	·	-9.8%[10 µM]	·	·
Cc1ccc(Sc2ccc(NC(=O)CCl)cc2)c(C)c1	-89.8%	·	31.6µM*	-5.6%[10 µM]	?	-4.2%
COc1ccc(CNC(=O)CCS(=O)(=O)c2cccc3nonc23)cc1	5.2%	i	98.0%	3.55µM*	-4.7%	6.31µM*
COc1ccc(N=Cc2cc3c(cc2O)OC(N)=C(C#N)C3c2ccccc2)cc1 (stereo unspecified)	7.0%	i	?	6.8%[1.9 µM]	-5.7%	7.94µM*
COC(=O)C1=C(C(=O)OC)[C@@H]2N(C)c3ccccc3[C@@]23C[C@@H](C(=O)OC)N(S(=O)(=O)c2ccc(C#N)cc2)C3=N1	·	·	·	-12.3%[10 µM]	·	·
COCC1CCCN(Cc2ccc3c(c2)CN(C(=O)c2sc(C)nc2C)CCO3)C1 (stereo unspecified)	·	i	·	·	·	·
NC(=O)NC1N=C([O][Al])NC1=O (stereo unspecified)	·	i	-11.5%	·	·	·
SMILES	HepG2 tox	S2 tox	ATXN2 expr inh	HTT cytoprotect	TGFb SMAD3 inh	HTT aggregate
O=C(Nc1ccc(S(=O)(=O)N2CCOCC2)cc1)c1cc(Cl)ccc1NS(=O)(=O)c1ccc(Cl)s1	·	15.8µM*!	-12.0%	·	·	·
O=C1NC(Cc2ccc(O)cc2)c2nc3cc(F)ccc3c(=O)n2-c2cc3ccccc3cc21 (stereo unspecified)	-21.4%	?	?	·	20µM*	·
Cc1nc(Nc2ccncc2)c2oc3ccccc3c2n1	-29.6%	?	?	?	-11.8%	15.3%[9.22 µM]
Cc1cc(C)c(C#N)c(SCCS(=O)(=O)Cc2ccc(Cl)cc2)n1	-5.1%	i	-15.7%	2.6%	14.1µM*	1.8%
COc1ccc(C(=O)NCCN2Cc3cc(C)ccc3OC(C)C2)c(OC)n1 (stereo unspecified)	·	i	·	·	·	·
O=C(Nc1nnc(-c2ccccc2)o1)c1cc(Cl)sc1Cl	-12.6%	i	-14.2%	-0.3%[10 µM]	-14.5%	-2.0%
CN(C)c1cccc(C(=O)NCC2Cc3cccc(-c4cncnc4)c3O2)c1 (stereo unspecified)	·	i	·	·	·	·
COc1cccc([C@@H]2Oc3ccc(OC)cc3C(=O)[C@H]2OC(=O)NS(=O)(=O)c2ccc(C)cc2)c1	·	·	·	-116.1%	·	·
C[C@@H](c1ccccc1)N1C[C@H](COCc2ccccc2)Oc2cc(N3CC[C@@H](N(C)C)C3)ccc2S1(=O)=O	·	22.4µM*	28.2µM*	·	·	·
CC(C)C1C(=O)N(Cc2cn(CCC3OCCO3)nn2)CCS(=O)(=O)N1Cc1ccc(-c2ccc(Cl)cc2)cc1 (stereo unspecified)	-70.1%	?	28.2µM*	·	?	·
N#CC1(c2ccc(F)cc2)CCC(=O)CC1	·	i	-0.9%	·	·	·
Cc1c(C(=O)N2CC3CCC2C3)sc2ncnc(NCc3ccco3)c12 (stereo unspecified)	·	i	·	·	·	·
NNc1ncnc2c1cnn2-c1ccccc1	-31.6%	i	-29.0%	-35.0%	?	22.4µM*
CCOc1ccc(CN(C)c2nc(-c3cccnc3)nc3ccccc23)cc1OC	-29.3%	?	18.9µM*	·	?	·
Cc1ccc(C(=O)Cn2c(C(=O)/C=C/c3ccccc3)nc3ccccc32)cc1	-22.8%	?	?	-57.3%	-14.5%	11.2µM*
C1=Nc2ccccc2/C1=C/c1c[nH]c2ccccc12	0.3%	·	·	·	-14.3%	·
CCN(CC)S(=O)(=O)c1cccc(C(=O)N/N=C(\C)c2ccc(O)cc2O)c1	-29.5%	·	2.38µM*	-105.1%	20.8%	3.98µM*
OC(COc1cccc2ccccc12)CN1CCN(c2ccc(Cl)cc2)CC1 (stereo unspecified)	-93.8%	?	·	-14.6%[10 µM]	15.8µM*	-11.1%[9.22 µM]
C(=C\c1ccnc2ccccc12)/c1cc2c3c(c1)CCCN3CCC2	-42.9%	·	·	·	-29.8%	·
CC1(Cc2ccccc2C#N)C(=O)Nc2ccc(OC(F)(F)F)cc21 (stereo unspecified)	-24.1%	i	-9.5%	·	-16.4%	·
Cn1nc([N+](=O)[O-])nc1S(C)(=O)=O	20µM*	?	?	16.2%[10 µM]	12.6µM*	?
C=C1C(=O)[C@]23C[C@H]1CCC2[C@]1(C)C(=O)CC[C@@](C)(C(=O)O)C1C[C@@H]3O (stereo partly specified)	-86.9%	12.6µM*	8.91µM*	·	?	·
Nc1nc(Cl)nc2c1ncn2[C@@H]1O[C@@H](COP(=O)(O)OP(=O)(O)OP(=O)(O)O)[C@@H](O)[C@H]1O	·	·	·	-25.6%[1.9 µM]	·	·
CCN(Cc1cccc(S(=O)(=O)O)c1)c1ccc(C(=C2C=CC(=[N+](CC)Cc3cccc(S(=O)(=O)O)c3)C=C2)c2ccc(O)cc2S(=O)(=O)O)cc1	-26.9%	·	·	·	?	·
CN1CCC(COc2cnc(-c3cccc(Cn4nc(-c5cccc(C#N)c5)ccc4=O)c3)nc2)CC1	·	·	-24.2%	·	·	·
COC(=O)c1ccc(C(=O)NCC2Cc3cc(F)cc(-c4cncnc4)c3O2)cc1 (stereo unspecified)	·	i	·	·	·	·
